The text below walks through data of paper PMC12136788.

The chains are these.
T1: UNK ZnF1-6 (called full-length) (human, UniProt Q9C0B0 30-357)
T1 sequence: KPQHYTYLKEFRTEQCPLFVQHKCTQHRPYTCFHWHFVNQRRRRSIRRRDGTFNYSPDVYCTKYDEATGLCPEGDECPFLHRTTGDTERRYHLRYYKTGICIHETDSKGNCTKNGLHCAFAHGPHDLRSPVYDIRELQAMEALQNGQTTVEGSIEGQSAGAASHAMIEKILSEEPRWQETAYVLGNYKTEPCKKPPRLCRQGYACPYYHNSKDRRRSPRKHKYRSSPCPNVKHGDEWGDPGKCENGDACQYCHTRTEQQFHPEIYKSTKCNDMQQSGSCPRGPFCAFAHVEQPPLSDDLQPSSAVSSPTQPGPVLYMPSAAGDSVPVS

B1: chr7:158693335:158693439:-|CDS|ENSG00000146918|unk|total|mutant (ssRNA)
RNA: GGGAGUUCUACAGUCCGACGAUCAAGGAAACAGAAAGAAGAAUUAUGGCAAAGGCUGAAGAAUUUAUUGACAGAUGUGUUGUCCGAAAGCCCAGUGGAUGGGUGGCAGGCCGUGGAAGCCCAGGGUGAAGACAAUAUGGAAACCAACAGAGGAUUGAGCAUCA
B2: ENSG00000136451:be:win_1351|CDS|ENSG00000136451|bound_else_gene|NA|bound_elsewhere_windowed (ssRNA)
RNA: GGGAGUUCUACAGUCCGACGAUCCCAUUAUCCAUGACCUCUCCUUUAACACUCACUACCCCAGUCAACCUCCCCACCCCCGUCACUGCCCCAGUGAAUAUAGCACACCCUGUCACCAUCACAUCUCCAAUGAAUCUACCCACACAACAGAGGAUUGAGCAUCA
B3: chr19:38730201:38730298:+|3pUTR|ENSG00000130402|msi1_unk|FALSE|overlapping (ssRNA)
RNA: GGGAGUUCUACAGUCCGACGAUCCAGAGAAUUACUAUUUACUUUAUUAACUUACGGAUUUAUUAUAUAAAUAUAUAUUCACCUAGCAACAUAUCUCUGCCGUCUCUCCUGCUCUCAUAAUGAAGACAUAGCCGAUUCUCUGCCCAACAGAGGAUUGAGCAUCA
B4: chr7:158734047:158734148:-|3pUTR|ENSG00000117868|msi1_unk|FALSE|overlapping (ssRNA)
RNA: GGGAGUUCUACAGUCCGACGAUCCUACCCGGAACACACCCUCUCACAGACGUACCAAUGUUAUUUUUAUAAUUUCAUGGAUUUAGUUAUACAUACCUUAAUAGUUUUAUAAAAUUGUUGACAUUUCAGGCAAAUUUGGCCAAUCAACAGAGGAUUGAGCAUCA
B5: chr3:58425360:58425463:+|3pUTR|ENSG00000168297|unk|FALSE|unique (ssRNA)
RNA: GGGAGUUCUACAGUCCGACGAUCAGACAGCUCCUAGAAACAUUCCUCUUACAGUUCAUUUCUCUAAAGCAUUUUCUGAUUCUUAGAUAACUCCAAUUUUUGCUACCUUUAUCUUAGACAUUAACACUAUAGCCCAAAGCAUAGCAACAGAGGAUUGAGCAUCA
B6: chr12:107752058:107752159:-|CDS|ENSG00000110851|unk|FALSE|unique (ssRNA)
RNA: GGGAGUUCUACAGUCCGACGAUCUAACUCUAUAAAUGUUGAUGGUAAUACAGCAUUAUCUAUCACCAAUAACCCUUCAGCACUAGAUCCCUAUCAGUCCAAUGGAAAUGUUGGAUUAGAACCAGGCAUUGUUUCAAUAGACUCCAACAGAGGAUUGAGCAUCA
B7: chr2:165880514:165880799:-|CDS|ENSG00000123607|control|control|control (ssRNA)
RNA: GGGAGUUCUACAGUCCGACGAUCGAUGGCAUGGAAAUAUAGCAAUCGGACAAAUCCGGCAGUAGGUGAGUUUGGCAAUCACCUAGAUUUUUCACAGAAAAAUUAUGUUGUAUUUAUUAAUUUUCAUUUAAAUGCAUUUGAUUUCAACAGAGGAUUGAGCAUCA
B8: chr14:75059847:75060235:-|three_prime_utr|ENSG00000119640|control|control|control (ssRNA)
RNA: GGGAGUUCUACAGUCCGACGAUCAACCACAUUAAAAAAAUAAAAAGGAUAACUGGAAAAUCCCAAAAUAUUUGGAAACCAUAUAGCACACUUACUUCUAAAAUUGUGGUAGAAUACAUAUAACAUAGAAAUUAUUGUUCUAACCAACAGAGGAUUGAGCAUCA
B9: chr1:93180074:93180188:-|CDS|ENSG00000117500|unk|total|mutant (ssRNA)
RNA: GGGAGUUCUACAGUCCGACGAUCCUGGCCGCUCUGCCUCCGGUGCUGCUGCCUGGGGCGGCCGGCUUCACACCUUCCCUCGACCGCGACUUCACCUUUACCCUUCCCGCCGGCCAGAAGGAGUGCUUCUACCAGCCCAUGCCCCAACAGAGGAUUGAGCAUCA
B10: chr11:11963431:11963477:-|3pUTR|ENSG00000050165|msi1_unk|FALSE|overlapping (ssRNA)
RNA: GGGAGUUCUACAGUCCGACGAUCUUGACACUGUCCCUCUUUGGCAGUUGCAUUAGUAACUUUGAAAGGUAUAUGACUGAGCGUAGCAUACAGGUUAACCUGCAGAAACAGUACUUAGGUAAUUGUAGGGCGAGGAUUAUAAAUCAACAGAGGAUUGAGCAUCA
B11: chr1:965281:965395:+|3pUTR|ENSG00000187961|unk|FALSE|unique (ssRNA)
RNA: GGGAGUUCUACAGUCCGACGAUCCCAUCCGUUCACGUCUCUGCAUCCAUUCCUUCAUGUCUUUAUUUAGUUGUUUAUUUAUUUAGUUAUUUAUCUUAUUUAUUGAGGGGUGAGGAGUGCCACGGCUGCCCGUUUACACCUUUACAACAGAGGAUUGAGCAUCA
B12: chr8:47773456:47773635:-|3pUTR|ENSG00000253729|msi1_unk|FALSE|overlapping (ssRNA)
RNA: GGGAGUUCUACAGUCCGACGAUCGUUUUUUCCUUUCAUUUUAUUCUCUUCUAGUUUUGACAUUUUAUGAUAGAUUUGCUCUCUAGAAGGAAACGUCUUUAUUUAGGAGGGCAAAAAUUUUGGUCAUAGCAUUCACUUUUGCUACAACAGAGGAUUGAGCAUCA
B13: ENSG00000124766:be:win_3001|3pUTR|ENSG00000124766|bound_else_gene|NA|bound_elsewhere_windowed (ssRNA)
RNA: GGGAGUUCUACAGUCCGACGAUCUUUUUUUGGUAGUUGUUGUUACCCACGCCAUUUUACGUCUCCUUCACUGAAGGGCUAGAGUUUUAACUUUUAAUUUUUUAUAUUUAAAUGUAGACUUUUGACACUUUUAAAAAACAAAAACAACAGAGGAUUGAGCAUCA
B14: chr1:965281:965395:+|3pUTR|ENSG00000187961|unk|total|mutant (ssRNA)
RNA: B11 RNA with U67C, A68C, U83C, A84C
B15: ENSG00000124766:be:win_2951|3pUTR|ENSG00000124766|bound_else_gene|NA|bound_elsewhere_windowed (ssRNA)
RNA: GGGAGUUCUACAGUCCGACGAUCCUUUAUUCCUUCCUUUUCCUUUUUUUCUUUUUUUUUUCUUUUUUUUUUUUUUUUUUUGGUAGUUGUUGUUACCCACGCCAUUUUACGUCUCCUUCACUGAAGGGCUAGAGUUUUAACUUUCAACAGAGGAUUGAGCAUCA
B16: chr11:130144177:130144243:+|3pUTR|ENSG00000084234|msi1_unk|total|mutant (ssRNA)
RNA: GGGAGUUCUACAGUCCGACGAUCAUGAGGGUGUCCGCUGCUGCUUUCCUUCGGAAUCCAGUGCUUCCACAGAGAUCCGCCUGCCGCUUAUAUUUGACAUUCUUCACUGUCUGUUGUUUACCUACCGCCGCUUUUUACCGUUCACAACAGAGGAUUGAGCAUCA

Substitutions are numbered along the chain they refer to. Over roughly 5,800 sequences, “enrichment r” has its median near 0.68; the highest 2% begin near 11. For the sample, the highest values were picked, then their nearest neighbours and some sequences at random.

In this experiment the target is T1, UNK ZnF1-6 (called full-length). The experiment can be described thus: nsRBNS (natural sequence RNA bind-n-seq); RBNS binding buffer (assumed for nsRBNS): 25 mM Tris pH 7.5, 150 mM KCl, 3 mM MgCl2, 0.01% Triton X-100, 500 ug/ml BSA, 20 U/ml SUPERase-In, 4 C; UNK is unkempt and MSI1 is Musashi-1; names of the RNAs are library labels; protein concentration not given here; high values mean tight binding.
Molecule B1 returned a binding signal of 1 enrichment R. For B2, the binding signal is 1.83 enrichment R. The figure for B3 is 20.4 enrichment R; for B4 it is 33.1 enrichment R. To B5 belongs 3.62 enrichment R; to B6, 0.391 enrichment R. B7 had a binding signal of 0.541 enrichment R.

B8 returned a binding signal of 2.02 enrichment R. B9 gave a binding signal of 0.868 enrichment R. B10 displayed a binding signal of 0.884 enrichment R. In turn, B11 had a binding signal of 199 enrichment R. To B12 belongs 5.42 enrichment R; to B13, 4.11 enrichment R. Turning to B14, the binding signal was found to be 5.63 enrichment R.

Turning to B15, the binding signal came out at 35.6 enrichment R. The figure for B16 is 0.644 enrichment R.
